From PubChem BioAssay (Tox21)
Inconclusive results are not listed. Entries that show only a call come without a potency. Active and inactive are the calls of the source. The call rests on the fitted dose curve; in most records, active means well fitted cell-killing curve with a large enough effect in the repeat runs; inconclusive means weak or mixed curves, or effect the other way; inactive means flat fitted curve, though single readings scatter.

test: qHTS RealTime-Glo MT Cell Viability Assay in HEK293 cells - 24 hour (AID 1224886); settings: RealTime-Glo luminescence; series mostly up to 76.8 µM; further: nearly all actives have a fitted effect of over 50% in size; on activity change, negative = cytotoxicity: top concentration of the series differs between compounds
From the text: National Center for Advancing Translational Sciences [NCATS]
NIH Chemical Genomics Center [NCGC]
U.S. Environmental Protection Agency [EPA]
National Institutes of Environmental Health Sciences [NIEHS]
National Toxicology Program [NTP]
U.S. Food and Drug Administration [FDA]
Measure of cell viability is critical in the cell-base assay. Analysis of cell viability is necessary for the characterization of cell responses to cytotoxic drugs and environmental stress. A RealTime-Glo MT Cell Viability Assay to monitor cell viability in real time of continues cell culture during 40 hours of compound treatment was used to screen Tox21 10K library compounds in Hek293 cells. The RealTime-Glo MT Cell Viability Assay is a nonlytic, homogeneous, bioluminescent method to measure cell viability in real time using a simple, plate-based method. The assay involves adding NanoLuc luciferase and a cell-permeant prosubstrate to cells in culture. Viable cells reduce the proprietary prosubstrate to generate a substrate for NanoLuc luciferase. This substrate diffuses from cells into the surrounding culture medium, where it is rapidly used by the NanoLuc Enzyme to produce a luminescent signal. The signal correlates with the number of viable cells, making the assay well suited for cytotoxicity studies.
Tox21 Assay Protocol Summary:
The mixture of Hek293 cell suspension and reagents were dispensed at 600cells/6 ul/well in 1536-well tissue culture treated black solid bottom plates using a Multidrop dispenser. After the assay plates were incubated at a 37 C/5% CO2 incubator for 5 hours, 23 nL of compounds dissolved in DMSO, positive and negative controls was transferred to the assay plate by a pintool work station. The plates were incubated at 37 C for 40 hours. The luminescence intensity were measured at 0h, 8h, 16h, 24h, 32h and 40h time points using ViewLux plate reader during compound treatment.
Potency means the concentration at half of the fitted maximal effect.

| SMILES | Potency | activity change, negative = cytotoxicity |
| --- | --- | --- |
| COC(C)CCO (stereo not given) | inactive | – |
| CCOc1ccc2nc(N)sc2c1 | inactive | – |
| CCCCCCCCCC/C=C/C#N | inactive | – |
| CC(C)Nc1nc(N)nc(Cl)n1 | inactive | – |
| CC1CN(c2ccccc2)NC1=O (stereo not given) | inactive | – |
| CCC(=O)c1ccc2c(c1)N(CCCN(C)C)c1ccccc1S2 | 10.7 µM (active) | – |
| CCOC(=O)c1cc(=O)c2c(OCC(COc3cccc4oc(C(=O)OCC)cc(=O)c34)OC(=O)[C@@H](N)CCCCN)cccc2o1 | inactive | – |
| CC(C)O | inactive | – |
| COC(=O)/C=C(/C)N | inactive | – |
| CC1=CC(=O)CC(C)(C)C1=O | inactive | – |
| Cc1cc2nc(N)sc2cc1C | inactive | – |
| Cc1ccsc1C(=CCCN1CCC[C@@H](C(=O)O)C1)c1sccc1C | inactive | – |
| CCOC(=O)COc1ccc2c(c1)CC(NCC(O)c1cccc(Cl)c1)CC2 (stereo not given) | inactive | – |
| CCCCc1ccc2nc(NC(=O)OC)[nH]c2c1 | inactive | – |
| NNS(=O)(=O)c1ccc(Oc2ccc(S(=O)(=O)NN)cc2)cc1 | inactive | – |
| COc1cc(Cl)ccc1Cl | inactive | – |
| C/C(=N\O)[C@@H](C)NCC(C)(C)CN[C@H](C)/C(C)=N/O | inactive | – |
| CCN(O)CC | inactive | – |
| CC(C)S | inactive | – |
| CN1CCC[C@@H]1Cc1c[nH]c2ccc(CCS(=O)(=O)c3ccccc3)cc12 | inactive | – |

| SMILES | Potency | activity change, negative = cytotoxicity |
| --- | --- | --- |
| Cc1ccc([N+](=O)[O-])c(N)c1 | inactive | – |
| C[C@@H]1CN(c2c(F)c(F)c3c(=O)c(C(=O)O)cn(C4CC4)c3c2F)C[C@H](C)N1 | – | 9.9% [at 15.8 µM] (inactive) |
| O=CCCc1ccccc1 | inactive | – |
| CCCCC(=O)O[C@]1(C(=O)CO)[C@H](C)C[C@H]2[C@@H]3CCC4=CC(=O)C=C[C@]4(C)[C@@]3(F)[C@@H](O)C[C@@]21C | inactive | – |
| O=c1[nH]c(=O)n([C@H]2C[C@H](O)[C@@H](CO)O2)cc1C(F)(F)F | inactive | – |
| CN(CC1(C)CCCO1)S(=O)(=O)c1ccc(Cl)c(S(N)(=O)=O)c1 (stereo not given) | inactive | – |
| COc1cc(C)ccc1C(C)C | inactive | – |
| NS(=O)(=O)c1cc(-c2nn[nH]n2)c(NCc2cccs2)cc1Cl | inactive | – |
| CN(C)CCOc1ccccc1Cc1ccccc1 | inactive | – |
| NCCCN1CCN(CCCN)CC1 | inactive | – |
| OCCN(CCO)c1ccccc1 | inactive | – |
| CCCCCCn1c(=O)c2c(ncn2C)n(C)c1=O | inactive | – |
| CC1=C(CC(=O)O)c2cc(F)ccc2/C1=C\c1ccc(S(C)(=O)=O)cc1 | inactive | – |
| CC(C)c1ccccc1 | inactive | – |
| CCC/C=C/CO | inactive | – |
| CN1[C@@H]2CC[C@H]1CC(OC(=O)c1c[nH]c3ccccc13)C2 (stereo not given in full) | inactive | – |
| CC(=O)N[C@@H](CC(C)C)C(=O)O | inactive | – |
| CC(C)CC(=O)OCc1ccccc1 | inactive | – |
| CCCC(CCC)(C(=O)OCC)C(=O)OCC | inactive | – |
| O=C(CCCl)NCc1ccccc1 | inactive | – |
